From PubChem BioAssay AID1159580 (chemical genetic matrix, 2015)
Among all 5,500 compounds or so, about 2,000 (36%) were called active. Inconclusive results (about 18%) are left out. No stated cut-off is given here; in the data, active means normalized growth mostly below about 0.91 (no sharp cut-off); inconclusive means no clear call, values can overlap the other calls; inactive means mostly above about 0.92. This is one part of the list.

Assay: chemical genetic growth profiling, strain panel (AID 1159580);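 further: tested at 20 µM; growth read once vehicle control cultures reached saturation at 30 °C; 1 = growth at the plate median or of vehicle wells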
Settings: growth OD

Measured: normalized growth

NC(=O)NO
inactive: S. cerevisiae deletion strains, locus YJR066W, strain TOR1, stronger effect = lower value 0.931 | S. cerevisiae deletion strains, locus YKL009W, strain mrt4, stronger effect = lower value 0.998 | S. cerevisiae deletion strains, locus YKL068W, stronger effect = lower value 0.997 | S. cerevisiae deletion strains, locus YKL085W, strain MDH1 (second series), stronger effect = lower value 0.989 | S. cerevisiae deletion strains, locus YKL085W, strain MDH1, stronger effect = lower value 0.989 | S. cerevisiae deletion strains, locus YKL160W, strain elf1, stronger effect = lower value 1.03 | S. cerevisiae deletion strains, locus YKL190W, strain CNB1, stronger effect = lower value 1.01 | S. cerevisiae deletion strains, locus YKR001C, strain vps1, stronger effect = lower value 0.992 | S. cerevisiae deletion strains, locus YKR026C, strain gcn3, stronger effect = lower value 1.02 | S. cerevisiae deletion strains, locus YKR091W, strain srl3, stronger effect = lower value 1.01 | S. cerevisiae deletion strains, locus YLL001W, strain dnm1, stronger effect = lower value 1.01 | S. cerevisiae deletion strains, locus YLL026W, stronger effect = lower value 1.02 | S. cerevisiae deletion strains, locus YLL041C, strain sdh2, stronger effect = lower value 1.02 | S. cerevisiae deletion strains, locus YLR027C, strain aat2, stronger effect = lower value 1.03 | S. cerevisiae deletion strains, locus YLR039C, strain RIC1, stronger effect = lower value 1 | S. cerevisiae deletion strains, locus YLR058C, strain SHM2, stronger effect = lower value 1.01 | S. cerevisiae deletion strains, locus YLR102C, strain apc9, stronger effect = lower value 1 | S. cerevisiae deletion strains, locus YLR113W, strain HOG1, stronger effect = lower value 0.951 | S. cerevisiae deletion strains, locus YLR221C, strain rsa3, stronger effect = lower value 1.01 | S. cerevisiae deletion strains, locus YLR258W, strain gsy2, stronger effect = lower value 1.02 | S. cerevisiae deletion strains, locus YLR262C, strain YPT6 (second series), stronger effect = lower value 1 | S. cerevisiae deletion strains, locus YLR262C, strain YPT6, stronger effect = lower value 0.993 | S. cerevisiae deletion strains, locus YLR268W, strain sec22, stronger effect = lower value 0.998 | S. cerevisiae deletion strains, locus YLR320W, strain mms22, stronger effect = lower value 1.02 | S. cerevisiae deletion strains, locus YLR330W, strain CHS5, stronger effect = lower value 1.01 | S. cerevisiae deletion strains, locus YLR342W, strain FKS1 (second series), stronger effect = lower value 1 | S. cerevisiae deletion strains, locus YLR342W, strain FKS1, stronger effect = lower value 1.02 | S. cerevisiae deletion strains, locus YLR357W, strain rsc2, stronger effect = lower value 0.994 | S. cerevisiae deletion strains, locus YLR370C, strain arc18, stronger effect = lower value 1.03 | S. cerevisiae deletion strains, locus YLR371W, strain rom2, stronger effect = lower value 0.997 | S. cerevisiae deletion strains, locus YLR384C, strain iki3, stronger effect = lower value 1.02 | S. cerevisiae deletion strains, locus YLR418C, strain cdc73, stronger effect = lower value 0.97 | S. cerevisiae deletion strains, locus YML016C, strain PPZ1, stronger effect = lower value 1 | S. cerevisiae deletion strains, locus YML032C, strain rad52, stronger effect = lower value 0.984 | S. cerevisiae deletion strains, locus YML120C, strain ndi1, stronger effect = lower value 0.997 | S. cerevisiae deletion strains, locus YML124C, strain tub3, stronger effect = lower value 0.993 | S. cerevisiae deletion strains, locus YMR058W, strain fet3, stronger effect = lower value 1.06 | S. cerevisiae deletion strains, locus YMR078C, strain ctf18, stronger effect = lower value 0.999 | S. cerevisiae deletion strains, locus YMR125W, strain sto1, stronger effect = lower value 1.02 | S. cerevisiae deletion strains, locus YMR129W, stronger effect = lower value 1.02 | S. cerevisiae deletion strains, locus YMR205C, strain PFK2, stronger effect = lower value 1.03 | S. cerevisiae deletion strains, locus YMR223W, strain ubp8, stronger effect = lower value 0.994 | S. cerevisiae deletion strains, locus YMR231W, strain pep5, stronger effect = lower value 1.03 | S. cerevisiae deletion strains, locus YMR263W, strain SAP30, stronger effect = lower value 1.01 | S. cerevisiae deletion strains, locus YMR307W, strain GAS1, stronger effect = lower value 1.03 | S. cerevisiae deletion strains, locus YNL067W, strain RPL9B, stronger effect = lower value 1 | S. cerevisiae deletion strains, locus YNL071W, strain lat1, stronger effect = lower value 1.02 | S. cerevisiae deletion strains, locus YNL128W, strain TEP1, stronger effect = lower value 1.02 | S. cerevisiae deletion strains, locus YNL153C, strain GIM3, stronger effect = lower value 0.994 | S. cerevisiae deletion strains, locus YNL183C, strain NPR1, stronger effect = lower value 0.945 | S. cerevisiae deletion strains, locus YNL209W, strain ssb2, stronger effect = lower value 1.02 | S. cerevisiae deletion strains, locus YNL224C, strain SQS1, stronger effect = lower value 0.99 | S. cerevisiae deletion strains, locus YNL233W, strain BNI4, stronger effect = lower value 1.01 | S. cerevisiae deletion strains, locus YNL248C, strain rpa49, stronger effect = lower value 1.03 | S. cerevisiae deletion strains, locus YNL250W, strain rad50, stronger effect = lower value 0.996 | S. cerevisiae deletion strains, locus YNL271C, strain bni1, stronger effect = lower value 0.999 | S. cerevisiae deletion strains, locus YNL298W, strain CLA4, stronger effect = lower value 0.997 | S. cerevisiae deletion strains, locus YNL307C, strain MCK1, stronger effect = lower value 1 | S. cerevisiae deletion strains, locus YNL322C, strain KRE1 (second series), stronger effect = lower value 1.03 | S. cerevisiae deletion strains, locus YNR049C, strain mso1, stronger effect = lower value 1.01 | S. cerevisiae deletion strains, locus YNR052C, strain pop2, stronger effect = lower value 1.01 | S. cerevisiae deletion strains, locus YOL006C, strain TOP1, stronger effect = lower value 0.967 | S. cerevisiae deletion strains, locus YOL012C, strain htz1 0.591 | S. cerevisiae deletion strains, locus YOL147C, strain pex11, stronger effect = lower value 1 | S. cerevisiae deletion strains, locus YOR001W, strain rrp6, stronger effect = lower value 1.01 | S. cerevisiae deletion strains, locus YOR061W, strain CKA2, stronger effect = lower value 1.01 | S. cerevisiae deletion strains, locus YOR069W, strain VPS5, stronger effect = lower value 1.01 | S. cerevisiae deletion strains, locus YOR070C, strain gyp1, stronger effect = lower value 1.02 | S. cerevisiae deletion strains, locus YOR080W, strain dia2, stronger effect = lower value 1.03 | S. cerevisiae deletion strains, locus YOR083W, strain WHI5 (second series), stronger effect = lower value 0.997 | S. cerevisiae deletion strains, locus YOR083W, strain WHI5, stronger effect = lower value 0.993 | S. cerevisiae deletion strains, locus YOR106W, strain vam3, stronger effect = lower value 1.02 | S. cerevisiae deletion strains, locus YOR136W, strain idh2, stronger effect = lower value 0.991 | S. cerevisiae deletion strains, locus YOR144C, strain elg1, stronger effect = lower value 0.998 | S. cerevisiae deletion strains, locus YOR184W, strain ser1, stronger effect = lower value 0.993 | S. cerevisiae deletion strains, locus YOR231W, strain MKK1, stronger effect = lower value 0.967 | S. cerevisiae deletion strains, locus YOR265W, strain rbl2, stronger effect = lower value 1.02 | S. cerevisiae deletion strains, locus YOR270C, strain vph1, stronger effect = lower value 1.05 | S. cerevisiae deletion strains, locus YOR290C, strain snf2, stronger effect = lower value 1.02 | S. cerevisiae deletion strains, locus YOR316C, strain cot1, stronger effect = lower value 1.01 | S. cerevisiae deletion strains, locus YPL051W, strain arl3, stronger effect = lower value 1.03 | S. cerevisiae deletion strains, locus YPL078C, strain atp4, stronger effect = lower value 1.03 | S. cerevisiae deletion strains, locus YPL106C, strain sse1, stronger effect = lower value 0.984 | S. cerevisiae deletion strains, locus YPL240C, strain hsp82, stronger effect = lower value 1.01 | S. cerevisiae deletion strains, locus YPL241C, strain CIN2, stronger effect = lower value 1.01 | S. cerevisiae deletion strains, locus YPL256C, strain CLN2, stronger effect = lower value 0.954 | S. cerevisiae deletion strains, locus YPR119W, strain clb2, stronger effect = lower value 0.993 | S. cerevisiae deletion strains, locus YPR141C, strain kar3, stronger effect = lower value 0.99 | S. cerevisiae deletion strains, locus YPR163C, strain tif3, stronger effect = lower value 1 | S. cerevisiae deletion strains, locus YPR167C, strain met16, stronger effect = lower value 0.996 | S. cerevisiae deletion strains, strain wtn01, stronger effect = lower value 0.995 | S. cerevisiae strains, strain wild type, stronger effect = lower value 1
